Test results published in PubChem BioAssay.
Values without a mark were called inactive. Active and inactive are the calls of the source. No stated cut-off is given here; in the data, active means fold change permeability below about 0.7 or above about 1.3; inactive means in between.

assay: modulators of brain endothelial barrier permeability, primary screen, cell-based, FITC-avidin fluorescence, HTS (AID 1963498); conditions: actives lie on both sides; further: test concentration not given here

| Structure (SMILES) | fold change permeability |
| --- | --- |
| COCc1nc2c([nH]1)c(=O)n(C)c(=O)n2CC(C)C | 0.8 |
| CC(=O)OCC(CCn1cnc2cnc(N)nc21)COC(C)=O | 0.9 |
| Cc1cccc(C2CN(C)CCc3c2cc(O)c(O)c3Cl)c1 (centres undefined) | 0.7 (active) |
| O=C(c1ccc2c(c1)OCCO2)N1CCCCC1 | 1.2 |
| N=S(=O)(O)Cc1noc2ccccc12 | 1.9 (active) |
| C[n+]1ccccc1CC(=O)c1ccc(Br)cc1 | 0.9 |
| CC(=O)/C(C)=N/O | 1 |
| O=C1c2cccc3c2[C@H](CCC3)CN1[C@@H]1CN2CCC1CC2 | 1.3 (active) |
| c1ccc(C2CN3CCSC3=N2)cc1 (centres undefined) | 1 |
| Nc1nc(OCc2cc(Br)cs2)c2[nH]cnc2n1 | 1.5 (active) |
| CC(C(=O)O)c1ccc(C(=O)c2cccs2)cc1 (centres undefined) | 0.8 |
| NC(N)=NCCC[C@H](N)C(=O)O | 1.1 |
| OC[C@H]1O[C@@H](n2cnc3c(N[C@H]4CCC[C@@H]4O)ncnc32)[C@H](O)[C@@H]1O | 1 |
| NCCCC(=O)O | 0.8 |
| CCN(CC)CC#CCOC(=O)C(O)(c1ccccc1)C1CCCCC1 (centres undefined) | 1.3 (active) |
| CC(C)(Sc1ccc(CCN(CCCCC2CCCCC2)C(=O)NC2CCCCC2)cc1)C(=O)O | 1 |
| CN(C)CCCN1c2ccccc2Sc2ccc(C(F)(F)F)cc21 | 1.2 |
| CC(C)(C)NCC(O)COc1cccc2[nH]c(=O)[nH]c12 (centres undefined) | 1 |
| Cc1nc2c([nH]1)c(=O)n(C)c(=O)n2Cc1ccco1 | 0.7 (active) |
| CN1C2CCC1CC(OC(=O)C(O)c1ccccc1)C2 (centres undefined) | 1.1 |

| Structure (SMILES) | fold change permeability |
| --- | --- |
| O=C1NC(=O)c2cc(Nc3ccccc3)c(Nc3ccccc3)cc21 | 0.9 |
| Nc1ccc(CCNc2ncnc3c2ncn3C2OC(CO)C(O)C2O)cc1 (centres undefined) | 1 |
| NC(N)=NC(N)=Nc1ccccc1 | 0.9 |
| Cc1cc(C)c(S(=O)(=O)N(CCc2cccc(Br)c2)Cc2ccc(-c3cccc(S(C)(=O)=O)c3)cc2)c(C)c1 | 1.8 (active) |
| Nc1ncnc2c1ncn2[C@@H]1O[C@H](CO)[C@@H](O)[C@H]1O | 1 |
| CC(C)C[C@H](NC(=O)[C@H]1O[C@@H]1C(=O)O)C(=O)NCCCCN=C(N)N | 1.3 (active) |
| C[N+](C)(C)CCCCCC[N+](C)(C)C | 1 |
| CC(C[N+](C)(C)C)OC(N)=O (centres undefined) | 1 |
| CCCCOc1cc(CC2CNC(=O)N2)ccc1OC (centres undefined) | 0.8 |
| CCCC(C(=O)OCCN(CC)CC)(c1ccccc1)c1ccccc1 | 1.2 |
| Cc1ccccc1/C=C/C1=NCCN1 | 0.7 (active) |
| COc1cccc(OC)c1OCCNCC1CSc2ccccc2O1 (centres undefined) | 1.1 |
| Cc1[nH]c(=O)c(C#N)cc1-c1ccncc1 | 0.8 |
| CC(C)(C)c1ccc(C(O)CCCN2CCC(C(O)(c3ccccc3)c3ccccc3)CC2)cc1 (centres undefined) | 1.4 (active) |
| NC(=Nc1ccc(OCCCCCOc2ccc(N=C(N)c3ccccc3)cc2)cc1)c1ccccc1 | 1 |
| NC(=O)c1cc[n+](CC2=C(C(=O)O)N3C(=O)[C@@H](NC(=O)[C@@H](c4ccccc4)S(=O)(=O)[O-])[C@H]3SC2)cc1 | 0.8 |
| CCN1/C(=C/C(C)=O)Sc2ccc(O)cc21 | 1.1 |
| Cn1ccc2cc(NC(=O)Nc3cccnc3)ccc21 | 1.2 |
| COc1ccccc1OCC(O)CN1CCN(CC(=O)Nc2c(C)cccc2C)CC1 (centres undefined) | 0.8 |
